Source: PubChem BioAssay
MPTP block: permeability transition pore inhibition | inhibition, % at 10 µM | 360,000 compounds, 1.4% hits | isolated mouse mitochondria, Ca2+ swelling absorbance, 30 min;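 active = inhibition of 50% or more, scaled per plate between neutral and stimulator controls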;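 also: 0% = DMSO wells given calcium and 100% = 1 mM EGTA wells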
SKKanGAS inh: inhibitors of SKKanGAS S. pyogenes growth in kanamycin (SK-promoter or general growth effect); 300,000 compounds, 1.3% hits; BacTiter-Glo, 6 h; inhibition, % at 7.5 µM;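 active = mean replicate score, as percent of positive control median, at least 50; inconclusive = mean below 50 but one replicate at or above 50; inactive = mean and every replicate below 50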;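 also: strain carries kanamycin resistance gene driven by streptokinase promoter and grows in 40 µg/ml kanamycin; loss of luminescence reflects streptokinase promoter inhibition or plain growth inhibition; 0% = median of DMSO wells and 100% = positive control at its reference dose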
Beta apoptosis: blocks beta cell apoptosis | INS-1E cytokine-induced death, ATP luminescence, 48 h; percent of positive-control rescue, neutral wells zero | protection from apoptosis, % (test concentration not listed) | 300,000 compounds, 0.8% hits | AID 435005;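 active = Every replicate reaches about 75%, or at least half do and their mean reaches it too, limit read from the data; inconclusive = At least half of replicates reach the limit but their mean does not; inactive = Under half of replicates reach the limit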;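 also: 0% = cytokine-treated negative control wells and 100% = positive control rescue; higher means more ATP so stronger rescue from cytokine killing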
Calb FLC: C. albicans growth modulation with fluconazole; growth inhibition, % (test concentration not listed); AID 1979; 300,000 compounds, 0.57% hits; C. albicans CaCi-2 (fluconazole-resistant clinical isolate) + fluconazole, Alamar Blue growth, 48 h;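 active = growth inhibition above about 58% in most replicates, limit read from the data, passing the limit was not always enough; inconclusive = exactly half the replicates above a set limit; inactive = most replicates below a set limit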;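 also: all wells also contain fluconazole at 8 µg/ml as a sub-toxic cotreatment; 0% = median of DMSO wells and 100% = median of geldanamycin control wells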
Mdm2 MdmX PPI: human Mdm2/MdmX binding inhibition. O15151+Q00987. inhibition, % at 8 µM. SaOS-2 split-luciferase Mdm2/MdmX complementation, luminescence. 330,000 compounds, 3% hits;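 active = inhibition of at least 50% at 8 µM in the primary screen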
Target sequence (O15151 whole entry, looked up): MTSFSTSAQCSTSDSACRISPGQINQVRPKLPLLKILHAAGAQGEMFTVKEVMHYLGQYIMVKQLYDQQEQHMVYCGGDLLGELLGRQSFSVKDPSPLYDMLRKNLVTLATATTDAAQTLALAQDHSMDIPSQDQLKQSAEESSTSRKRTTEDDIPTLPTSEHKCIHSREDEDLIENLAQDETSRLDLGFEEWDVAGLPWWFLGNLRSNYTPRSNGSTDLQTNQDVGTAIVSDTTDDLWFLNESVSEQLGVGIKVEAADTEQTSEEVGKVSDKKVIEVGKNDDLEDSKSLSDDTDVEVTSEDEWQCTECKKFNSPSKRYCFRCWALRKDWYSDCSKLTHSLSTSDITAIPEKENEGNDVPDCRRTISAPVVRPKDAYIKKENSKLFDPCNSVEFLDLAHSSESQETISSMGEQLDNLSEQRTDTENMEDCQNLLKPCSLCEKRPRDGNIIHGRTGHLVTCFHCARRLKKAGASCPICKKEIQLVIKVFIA
Target sequence (Q00987 whole entry, looked up): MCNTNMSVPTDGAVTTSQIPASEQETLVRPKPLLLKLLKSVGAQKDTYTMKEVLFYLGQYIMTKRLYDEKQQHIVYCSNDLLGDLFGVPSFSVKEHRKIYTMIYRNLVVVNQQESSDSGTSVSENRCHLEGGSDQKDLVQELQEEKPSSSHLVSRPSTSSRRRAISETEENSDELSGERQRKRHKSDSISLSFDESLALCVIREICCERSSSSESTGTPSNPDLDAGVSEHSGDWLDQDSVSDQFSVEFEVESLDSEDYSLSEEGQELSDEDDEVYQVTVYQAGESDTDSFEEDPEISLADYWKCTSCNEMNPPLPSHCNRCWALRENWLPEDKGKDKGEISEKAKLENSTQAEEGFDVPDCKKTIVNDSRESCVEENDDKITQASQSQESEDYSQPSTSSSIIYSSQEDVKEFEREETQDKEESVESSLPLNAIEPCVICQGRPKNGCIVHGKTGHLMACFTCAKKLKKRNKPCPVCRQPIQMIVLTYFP
CSC inhib: cancer stem cell inhibition | cancer stem cell-like cells viability, luminescence | inhibition, % at 7.5 µM | 300,000 compounds, 1.1% hits | AID 2717; in the data active = inhibition above about 75%; inconclusive = no clear call, values can overlap the other calls; tested in HMLE shEcad cells
* = called active by the depositor. A selection: hits, their analogues and other compounds. The true share with any hit is near 5.4%.

How did O=C(Nc1ccc(C2=NCCN2)cc1)c1ccc(C(=O)Nc2ccc(C3=NCCN3)cc2)c(Cl)c1 do in these assays?
MPTP block: -1; SKKanGAS inh: 17; Beta apoptosis: 19; Calb FLC: 90*; Mdm2 MdmX PPI: 6; CSC inhib: -19

What do the screens show for `CC1CCCN(C(=O)C2CCN(S(=O)(=O)c3cccc4nsnc34)CC2)C1` (configuration not stated)?
MPTP block: -1; SKKanGAS inh: -3; Beta apoptosis: 0; Calb FLC: -9; Mdm2 MdmX PPI: -17; CSC inhib: -7

What do the screens show for `Cc1ccccc1N=Cc1cc2c(cc1[N+](=O)[O-])OCO2`?
MPTP block: 0; SKKanGAS inh: 2; Beta apoptosis: -14; Calb FLC: 17; Mdm2 MdmX PPI: 17; CSC inhib: 4

What do the screens show for `CC(=O)N1c2ccc(Cl)cc2C2C=CCC2C1c1cccc2ccccc12` (configuration not stated)?
MPTP block: -1; Beta apoptosis: 2; CSC inhib: 78*

What do the screens show for `O=S(=O)(Nc1cc(Cl)ccc1-n1cncn1)c1ccccc1Cl`?
MPTP block: 3; Beta apoptosis: 5; Mdm2 MdmX PPI: -8

How did Cc1cc(C(=O)OCC(=O)Nc2cccc(S(=O)(=O)N(C)C)c2)c2ccccc2n1 do in these assays?
MPTP block: 0; SKKanGAS inh: 1; Beta apoptosis: 1; Calb FLC: -24; Mdm2 MdmX PPI: 17; CSC inhib: 0

Results for CCc1ccc(OCC(=O)NC(NC(=S)Nc2ccc(C)cc2C)C(Cl)(Cl)Cl)cc1 (configuration not stated) ?
MPTP block: 0; SKKanGAS inh: 68*; Beta apoptosis: 95*; Calb FLC: -14; Mdm2 MdmX PPI: 19; CSC inhib: -9

Results for CN1C(=O)C(CC(=O)Nc2ccc(F)cc2)N(Cc2cccs2)C1=S (configuration not stated) ?
MPTP block: 3; SKKanGAS inh: 3; Beta apoptosis: -6; Calb FLC: -3; Mdm2 MdmX PPI: 4; CSC inhib: 9

What do the screens show for `CN(C)S(=O)(=O)N1CCc2ccccc2C1`?
MPTP block: 0; SKKanGAS inh: -15; Beta apoptosis: -3; Calb FLC: -15; Mdm2 MdmX PPI: 7

What do the screens show for `CCOC(=O)/C(C#N)=C/c1cc(C)n(-c2ccc(Br)cc2)c1C`?
SKKanGAS inh: -2; Beta apoptosis: 3; Calb FLC: 2; Mdm2 MdmX PPI: -6; CSC inhib: -4

Results for O=C(NCc1ccc2c(c1)OCO2)c1n[nH]c(=O)c2ccccc12 ?
MPTP block: 0; SKKanGAS inh: 6; Beta apoptosis: 2; Calb FLC: -17; Mdm2 MdmX PPI: 31

What do the screens show for `CCn1cc(CNC(=O)C2CCC(=O)N(C3CCCCCC3)C2)cn1` (configuration not stated)?
MPTP block: 0; SKKanGAS inh: -7; Beta apoptosis: -3; Calb FLC: 3; Mdm2 MdmX PPI: 14; CSC inhib: -3

Results for Cc1ccc2nc(N/C(=N/S(=O)(=O)c3ccc(F)cc3)c3ccccc3)sc2c1 ?
MPTP block: 28; SKKanGAS inh: 51*; Beta apoptosis: 5; Calb FLC: 12; Mdm2 MdmX PPI: -26; CSC inhib: 21

What do the screens show for `Cc1oc(-c2ccc(Cl)cc2)nc1CN1CCC(C(=O)NCc2cccs2)CC1`?
MPTP block: 3; SKKanGAS inh: -9; Beta apoptosis: -1; Calb FLC: 17; Mdm2 MdmX PPI: 32; CSC inhib: -7

What do the screens show for `CC(C)N1CCc2c(sc(NC(=O)c3nc4ccccc4s3)c2C(N)=O)C1`?
MPTP block: -1; SKKanGAS inh: 17; Beta apoptosis: 4; Calb FLC: 119*; Mdm2 MdmX PPI: 14; CSC inhib: -3

Results for N#Cc1c(NC(=O)c2ccccc2)sc2c1CCCCC2 ?
MPTP block: 12; SKKanGAS inh: -8; Beta apoptosis: 13; Calb FLC: -2; Mdm2 MdmX PPI: -218; CSC inhib: 21

Results for Cc1nn(-c2ccccc2)c(Cl)c1C1C(C#N)=C(N)OC2=C1C(=O)CCC2 (configuration not stated) ?
MPTP block: 1; SKKanGAS inh: 87*; Beta apoptosis: -2; Calb FLC: 11; Mdm2 MdmX PPI: -22; CSC inhib: -9

Results for O=C(O)c1ccc(N/N=C/c2ccc(-c3ccc(Cl)cc3Cl)o2)cc1 ?
MPTP block: 9; SKKanGAS inh: 84*; Beta apoptosis: -4; Calb FLC: -9; Mdm2 MdmX PPI: 15; CSC inhib: 44

How did CS/C(=N\S(=O)(=O)c1cccs1)Nc1ccc(F)c(Cl)c1 do in these assays?
MPTP block: 9; SKKanGAS inh: 9; Beta apoptosis: 4; Calb FLC: 95*; Mdm2 MdmX PPI: 6; CSC inhib: 0

How did Cc1ccc(C(=O)NNc2nc3ccccc3nc2C(F)(F)F)cc1 do in these assays?
MPTP block: 1; SKKanGAS inh: 6; Beta apoptosis: 7; Calb FLC: -4; Mdm2 MdmX PPI: 13; CSC inhib: -5

How did CCC1CCCCN1S(=O)(=O)c1ccc(C(=O)Nc2nnc(C3CC3)o2)cc1 (configuration not stated) do in these assays?
MPTP block: -4; SKKanGAS inh: 60*; Beta apoptosis: 4; Calb FLC: 5; Mdm2 MdmX PPI: 43; CSC inhib: 26

What do the screens show for `COc1ccc(O)c(/C=N/NC(=S)Nc2cccnc2)c1`?
MPTP block: 2; SKKanGAS inh: 0; Beta apoptosis: 76*; Calb FLC: 3; Mdm2 MdmX PPI: 16; CSC inhib: 50

Results for Cc1cc(C)n(-c2nc(NCCCO)c3c4c(sc3n2)CCCC4)n1 ?
MPTP block: -4; SKKanGAS inh: 55*; Beta apoptosis: 81*; Calb FLC: -9; Mdm2 MdmX PPI: 20; CSC inhib: 20

How did CCCn1c(N)c(Sc2ccc(C)cc2)c(=O)n(CCC)c1=O do in these assays?
MPTP block: 0; SKKanGAS inh: 10; Beta apoptosis: -5; Calb FLC: -28; Mdm2 MdmX PPI: 15; CSC inhib: -14

Results for Cc1ccc(NC(=S)Nc2ccc(Br)cc2)cc1 ?
MPTP block: 44; SKKanGAS inh: 8; Beta apoptosis: 2; Calb FLC: -1; Mdm2 MdmX PPI: -20

How did Cc1[nH]n(-c2cccc3ccccc23)c(=O)c1/C=N/NC(=O)c1cccc([N+](=O)[O-])c1 do in these assays?
MPTP block: 6; SKKanGAS inh: 53*; Beta apoptosis: 7; Calb FLC: 80*; Mdm2 MdmX PPI: 20; CSC inhib: 10

Results for CCn1c(=O)c(C(=O)NNC(=O)c2ccccc2F)c(O)c2ccccc21 ?
MPTP block: 8; SKKanGAS inh: 90*; Beta apoptosis: 3; Calb FLC: 20; Mdm2 MdmX PPI: 18; CSC inhib: 13
